Test [1] can be described thus: qHTS RealTime-Glo MT Cell Viability Assay in HEK293 cells - 0 hour (AID 1224880). Further: top concentration of the series differs between compounds; nearly all actives have a fitted effect of over 45% in size. The gist of the method: (§1)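 qHTS format; HEK293 cells with NanoLuc/prosubstrate reagent, 37 C/5% CO2 for 5 h pre-dosing; compounds 23 nL in DMSO; luminescence at each time point reflects viable cells.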
(In qHTS, concentration-response curves come from the screen itself.)

Test [2] in a line: A CellTox Green Cytotoxicity Assay to monitor cytotoxicity in HEK293 cells - 32 hour (AID 1224881). Further: nearly all actives have a fitted effect of over 40% in size. The gist of the method:
(§2)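 Each value comes from one timepoint of a single continuous run in which HEK293 cells with CellTox Green were exposed to compound for up to 40 h at 37 C, dye fluorescence rising with cell death.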

Test [3] in a line: A CellTox Green Cytotoxicity Assay to monitor cytotoxicity in HepG2 cells - 0 hour (AID 1224882). Further: nearly all actives have a fitted effect of over 35% in size. The procedure, abridged:
(§3)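 Continuous culture of HepG2 cells with a membrane-impermeant DNA dye; rising fluorescence marks dead cells. Compound exposure lasted up to 40 h at 37 C, with reads every 8 h from 0 h.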

The nature of test [4]: A CellTox Green Cytotoxicity Assay to monitor cytotoxicity in HepG2 cells - 32 hour (AID 1224883). Further: nearly all actives have a fitted effect of over 50% in size. Further: potency means the concentration at half of the fitted maximal effect. The gist of the method: as §3
A short description of test [5]: qHTS RealTime-Glo MT Cell Viability Assay in HEK293 cells - 8 hour (AID 1224887). Further: top concentration of the series differs between compounds; nearly all actives have a fitted effect of over 50% in size. The gist of the method: as §1
Test [6] in a line: A CellTox Green Cytotoxicity Assay to monitor cytotoxicity in HEK293 cells - 16 hour (AID 1224888). Further: nearly all actives have a fitted effect of over 35% in size. The gist of the method: as §2
Test [7] is described as follows: qHTS RealTime-Glo MT Cell Viability Assay in HepG2 cells - 0 hour (AID 1224889). Further: nearly all actives have a fitted effect of over 50% in size. The gist of the method:
(§4)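 Luminescence read-out: viable HepG2 cells reduce a prosubstrate to a NanoLuc substrate, giving a signal proportional to live cell number. Reads taken at 0, 8, 16, 24, 32 and 40 h of compound exposure at 37 C.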

Test [8] in a line: A CellTox Green Cytotoxicity Assay to monitor cytotoxicity in HepG2 cells - 8 hour (AID 1224890). Further: nearly all actives have a fitted effect of over 45% in size. The gist of the method: as §3
A short description of test [9]: qHTS assay to identify small molecule antagonists of the estrogen receptor alpha (ER-alpha) signaling pathway using the BG1 cell line in the presence of 0.1 nM 17-beta-estradiol - cell viability counter screen (AID 1259241). Further: nearly all actives have a fitted effect of over 40% in size. Further: potency means the concentration at half of the fitted maximal effect. The procedure, abridged: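 VM7Luc4E2 cells (endogenous ER-alpha, 4×ERE-luciferase), hormone-starved 5 days in charcoal-stripped FBS, were treated with compounds plus 0.1 nM 17beta-estradiol for 22 hr at 37C; viability read in same wells as CellTiter-Fluor live-cell protease fluorescence.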

The nature of test [10]: qHTS assay to identify small molecule antagonists of the androgen receptor (AR) signaling pathway using the MDA cell line in the presence of 0.5 nM R1881 - cell viability counter screen (AID 1259242). Further: nearly all actives have a fitted effect of over 45% in size. Further: potency means the concentration at half of the fitted maximal effect. The procedure, abridged:
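Fluorescence from CellTiter-Fluor, which reports protease activity of live cells, was read 30 min after reagent addition to MDA-kb2 cells that had been incubated 16 hr with compound and 0.5 nM R1881.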

Test [11] is described as follows: qHTS assay to identify small molecule phospholipidosis (PLD) inducers (AID 1259344; active means well fitted curve in the direction sought with a large enough effect; an effect the other way counts as inactive or inconclusive). The procedure, abridged:
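HepG2 cells grown on collagen I take up LipidTOX Red while exposed to compound for 24 h; after fixation they are imaged at 20x and pit metrics are extracted.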

Test [12] can be described thus: qHTS assay to identify small molecule HDAC inhibitors - cell viability counter screen (AID 1259365). Further: series mostly up to about 92 µM; nearly all actives have a fitted effect of over 50% in size. The procedure, abridged:
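Wild-type HCT-116 cells were seeded at 1,500 per well, incubated overnight at 37 C, then exposed to compounds in DMSO for 2hr. Viability was read by CellTiter-Glo luminescence after 30min at room temperature.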

The nature of test [13]: qHTS assay to identify small molecule agonists of the sonic hedgehog signaling (Shh) pathway - cell viability counter screen (AID 1259366). Further: nearly all actives have a fitted effect of over 50% in size. Further: potency means the concentration at half of the fitted maximal effect. The procedure, abridged: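 NIH/3T3-derived 3T3 Gli1-Luc cells (stable Gli1-responsive firefly luciferase reporter) were seeded, rested 4 hr at 37 C/5% CO2, then exposed to compounds in DMSO for 24 hr; viability was read by CellTiter-Fluor fluorescence in the same wells.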

A short description of test [14]: qHTS assay to identify small molecule antagonists of the sonic hedgehog signaling (Shh) pathway - cell viability counter screen (AID 1259367). Further: nearly all actives have a fitted effect of over 55% in size. Further: potency means the concentration at half of the fitted maximal effect. The procedure, abridged:
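After a 4 hr settling period, 3T3 Gli1-Luc cells were treated with DMSO-dissolved chemicals and conditioned medium, kept 24 hr at 37C in 5% CO2, and assayed for viability by CellTiter-Fluor fluorescence following 1 hr reagent incubation.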

The nature of test [15]: qHTS RealTime-Glo MT Cell Viability Assay in HepG2 cells - 16 hour (AID 1224885). Further: nearly all actives have a fitted effect of over 50% in size. The procedure, abridged: as §4
Test [16] can be described thus: qHTS assay to identify small molecule HDAC inhibitors (AID 1259364). Further: nearly all actives have a fitted effect of over 45% in size. Further: potency means the concentration at half of the fitted maximal effect. The procedure, abridged:
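Endogenous HDAC class I/II activity was measured in wild-type HCT-116 cells by HDAC-Glo luminescence after 2 h compound treatment.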

Test [17] in a line: qHTS RealTime-Glo MT Cell Viability Assay in HEK293 cells - 24 hour (AID 1224886). The gist of the method:
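Nonlytic real-time viability readout: viable cells convert prosubstrate to NanoLuc substrate, giving luminescence proportional to live cell number. HEK293, 600 cells/well, compound added after 5 h, continuous culture at 37 C.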

Test [18] addresses Estrogen receptor (Homo sapiens) (UniProt P03372). Description: qHTS assay to identify small molecule antagonists of the estrogen receptor alpha (ER-alpha) signaling pathway using the BG1 cell line in the presence of 0.1 nM 17-beta-estradiol (AID 1259244). Further: nearly all actives have a fitted effect of over 50% in size. The gist of the method: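 Quantitative high-throughput screen in VM7Luc4E2 cells: compound plus 0.1 nM E2 (final), 22 h, 37C, 5% CO2; ONE-Glo added, 30 min room temperature, luminescence measured.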

Test [19] in a line: A CellTox Green Cytotoxicity Assay to monitor cytotoxicity in HEK293 cells - 8 hour (AID 1224884). Further: nearly all actives have a fitted effect of over 35% in size. The procedure, abridged:
as §2

Test [20] deals with Androgen receptor (Homo sapiens) (UniProt P10275). Description: qHTS assay to identify small molecule antagonists of the androgen receptor (AR) signaling pathway using the MDA cell line in the presence of 0.5 nM R1881 (AID 1259243). Further: nearly all actives have a fitted effect of over 50% in size. The procedure, abridged:
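Inhibition of R1881 (0.5 nM final) induced reporter signal was measured in human MDA-kb2 cells; note the MMTV promoter also responds to GR. Exposure lasted 16 hr at 37C.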

Values without a mark were called inactive. Inconclusive results are not listed. Active and inactive are the calls of the source. Unless noted, the call rests on the fitted dose curve; in most records, active means well fitted curve in the direction sought with a large enough effect in the repeat runs; inconclusive means weak or mixed curves; inactive means no such curve, though single readings can be large; an effect the other way counts as inactive or inconclusive.

Estrogen receptor (Homo sapiens), sequence (P03372 whole entry, looked up): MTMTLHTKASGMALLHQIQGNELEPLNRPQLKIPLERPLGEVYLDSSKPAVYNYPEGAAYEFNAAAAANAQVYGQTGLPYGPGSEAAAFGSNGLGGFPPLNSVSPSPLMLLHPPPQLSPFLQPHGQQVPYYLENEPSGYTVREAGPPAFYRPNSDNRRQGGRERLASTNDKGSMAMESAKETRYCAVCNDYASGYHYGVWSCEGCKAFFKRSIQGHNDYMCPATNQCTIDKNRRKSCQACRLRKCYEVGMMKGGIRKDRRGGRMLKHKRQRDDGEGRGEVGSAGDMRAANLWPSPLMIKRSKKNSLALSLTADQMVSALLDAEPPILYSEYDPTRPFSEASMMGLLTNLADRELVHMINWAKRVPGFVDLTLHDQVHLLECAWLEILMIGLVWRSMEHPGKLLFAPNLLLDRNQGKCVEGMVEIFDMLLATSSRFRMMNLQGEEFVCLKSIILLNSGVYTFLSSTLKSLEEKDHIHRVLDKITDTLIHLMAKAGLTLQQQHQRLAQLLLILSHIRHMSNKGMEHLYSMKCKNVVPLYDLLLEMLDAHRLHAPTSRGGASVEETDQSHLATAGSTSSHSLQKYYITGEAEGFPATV
Androgen receptor (Homo sapiens), sequence (P10275 whole entry, looked up): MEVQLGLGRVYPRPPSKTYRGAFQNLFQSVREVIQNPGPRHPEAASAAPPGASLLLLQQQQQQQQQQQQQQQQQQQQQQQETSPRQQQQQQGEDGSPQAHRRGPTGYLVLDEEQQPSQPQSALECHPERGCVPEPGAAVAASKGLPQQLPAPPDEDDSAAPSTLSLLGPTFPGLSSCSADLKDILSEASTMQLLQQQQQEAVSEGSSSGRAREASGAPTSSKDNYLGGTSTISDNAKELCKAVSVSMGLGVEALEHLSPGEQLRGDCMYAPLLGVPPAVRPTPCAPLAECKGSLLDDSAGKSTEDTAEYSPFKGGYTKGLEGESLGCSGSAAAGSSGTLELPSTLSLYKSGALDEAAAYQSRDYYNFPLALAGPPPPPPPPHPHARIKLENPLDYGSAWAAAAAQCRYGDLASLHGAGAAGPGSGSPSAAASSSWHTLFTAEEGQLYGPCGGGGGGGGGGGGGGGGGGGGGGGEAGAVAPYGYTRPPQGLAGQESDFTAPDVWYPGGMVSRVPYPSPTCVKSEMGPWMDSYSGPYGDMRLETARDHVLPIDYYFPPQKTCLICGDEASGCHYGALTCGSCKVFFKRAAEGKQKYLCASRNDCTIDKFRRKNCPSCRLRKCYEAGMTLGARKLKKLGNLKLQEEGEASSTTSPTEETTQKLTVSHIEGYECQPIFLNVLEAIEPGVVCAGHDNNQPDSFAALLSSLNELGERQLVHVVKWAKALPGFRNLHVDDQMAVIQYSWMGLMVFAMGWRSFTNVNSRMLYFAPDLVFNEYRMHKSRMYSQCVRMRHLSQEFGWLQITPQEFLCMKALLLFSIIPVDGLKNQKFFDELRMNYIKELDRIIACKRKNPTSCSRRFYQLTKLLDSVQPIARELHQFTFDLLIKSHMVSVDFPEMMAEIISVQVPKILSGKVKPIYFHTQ

Turning to `Clc1ccccc1-c1nc(-c2ccncc2)no1`, the Potency entry in test [1], in [2], in [3], in [4], in test [5] and in test [6] was “inactive” each time. Moreover, the Potency result in test [7], in test [8], in test [9], in test [10], in [11] and in test [13] was “inactive” in each case. In addition, the Potency entry in test [14] was “inactive”. In test [12], the result was inactive.

As for `CCn1nc(Cc2ccccc2)cc1C1CCN(C[C@H]2C[C@H](N(C)[C@@H](C(=O)O)C(C)C)C[C@@H]2c2cccc(F)c2)CC1`, the Potency result in [1], in test [2], in [3], in [6], in test [7] and in test [8] was “inactive” each time. In addition, the Potency result in test [9], in test [10] and in test [16] was “inactive” each time. For the same compound, the compound was classed as inactive in test [15] and in test [12].

Regarding `O=C1c2ccccc2C(=O)C1c1ccc2cc(S(=O)(=O)O)cc(S(=O)(=O)O)c2n1`, the Potency entry in test [2], in test [3], in test [4], in [17], in test [8] and in test [18] was “inactive” throughout. In addition, the compound was called inactive in [15] and in [12]. Moreover, the Potency in test [9] is 58.9 µM (active); in test [10] it was 58.9 µM (active); in test [16] it was 0.589 µM (active); in test [13] it was 29.5 µM (active); in test [14], 29.5 µM (active).

For the compound `CCCCCCCCCCCCN1CCOCC1`, the Potency result in test [2], in test [3], in [4], in [19], in test [17] and in [5] was “inactive” throughout. Further, the Potency result in [6], in [7], in test [8], in [9], in test [10] and in [18] was “inactive” throughout. For the same compound, the Potency entry in [16], in [13] and in [14] was “inactive” throughout. Besides, the call in test [15] and in [12] was inactive.

Turning to `O=C(c1ccc(Cl)cc1)c1ccc(Cl)cc1`, the Potency entry in [1], in test [2], in [3], in [19], in [17] and in [5] was “inactive” each time. The Potency result in test [6], in test [7], in test [8], in [9], in test [10] and in test [20] was “inactive” each time. Moreover, the Potency entry in test [18], in test [16], in test [13] and in test [14] was “inactive” throughout. Besides, the result in test [15] and in [12] was inactive.

`CCCCOC(=O)CC#N`: the Potency entry in [1], in test [2], in test [3], in test [4], in [17] and in test [5] was “inactive” each time. For the same compound, the Potency entry in [6], in test [7], in [8], in test [9], in [10] and in [16] was “inactive” in each case. Moreover, the Potency result in test [13] and in test [14] was “inactive” each time. Besides, in test [12], the compound was called inactive.

Regarding `O=C1c2ccccc2C(=O)C1c1ccc2ccccc2n1`, the Potency result in test [1], in test [3], in test [4], in [7], in test [8] and in test [9] was “inactive” throughout. Also, the Potency result in test [10], in [13] and in test [14] was “inactive” each time. Moreover, the outcome in [15] and in test [12] was inactive. Moreover, the Potency in test [16] is 1.91 µM (active).

Take `CC(C)(C)c1ccc(CCC=O)cc1`: the Potency entry in test [1], in [2], in test [3], in test [19], in [17] and in test [5] was “inactive” throughout. For the same compound, the Potency result in [6], in test [7], in test [8], in test [9], in test [18] and in test [13] was “inactive” each time. Further, in [14], the Potency entry was “inactive”. The result in test [15] and in test [12] was inactive.

Take `N#CCCCC(C#N)CCC#N` (stereo not drawn): the Potency entry in test [1], in test [2], in [3], in test [4], in test [17] and in [5] was “inactive” in each case. The Potency result in test [7], in test [8], in [9], in [10], in test [18] and in [13] was “inactive” in each case. In addition, the Potency result in [14] was “inactive”.

Consider `CCOc1ccc2c(c1)C(C)CC(C)(C)N2` (stereo not drawn), for which the Potency result in test [1], in test [3], in test [19], in test [17], in test [5] and in test [6] was “inactive” in each case. In addition, the Potency entry in test [7], in test [9], in test [10], in [20], in [16] and in test [13] was “inactive” throughout. Further, the Potency in test [4] was 43.6 µM (active). The result in test [15] and in [12] was inactive.

Turning to `c1ccc(CN(Cc2ccccc2)Cc2ccccc2)cc1`, the Potency result in [1], in test [2], in [3], in [19], in test [17] and in test [5] was “inactive” throughout. The Potency result in test [6], in test [7], in test [8], in [9], in test [10] and in test [13] was “inactive” throughout. Moreover, in test [14], the Potency entry is “inactive”. The compound was called inactive in [15] and in [12].

As to `CC(C)CC(C)(C)C`, the Potency entry in test [3], in [4], in [19], in test [8], in [9] and in [10] was “inactive” in each case. Moreover, the Potency result in test [18], in [13] and in [14] was “inactive” in each case. Also, the result in [15] was inactive.
